# The full list was thinned out, with hits kept by preference.
# DT40 TDP1 no CPT: qHTS for Inhibitors of human tyrosyl-DNA phosphodiesterase 1 (TDP1): qHTS in cells in absence of CPT; hit rate 15% among 420,000; AID 686978, 2013; DT40 Tdp1-/- hTDP1 cells, no CPT, ATP luminescence, 48 h; Potency, µM (series often up to 46.2 µM), for the others: at the top dose activity change, negative = growth inhibition, actives largely listed as inhibitors; note: potency is the fitted concentration of half-maximal effect; nearly all actives have a fitted effect of over 55% in size
#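 Seeded 400 DT40-hTDP1 cells/well (vehicle DMSO, no 20 nM CPT); pinned compounds; ≥48 hr at 37 °C; CellTiter-Glo luminescence as viability measure.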
# 12-LOX inh: inhibitors of human 12S-lipoxygenase ALOX12. hit rate 1.1% among 580,000. P18054. purified 12hLO, xylenol orange hydroperoxide absorbance. Potency, µM (top dose mostly 108 µM), for the others: at the top dose activity change, negative = inhibition, hits mostly inhibitors; note: potency is the fitted concentration of half-maximal effect
# Target sequence (P18054 whole entry, looked up): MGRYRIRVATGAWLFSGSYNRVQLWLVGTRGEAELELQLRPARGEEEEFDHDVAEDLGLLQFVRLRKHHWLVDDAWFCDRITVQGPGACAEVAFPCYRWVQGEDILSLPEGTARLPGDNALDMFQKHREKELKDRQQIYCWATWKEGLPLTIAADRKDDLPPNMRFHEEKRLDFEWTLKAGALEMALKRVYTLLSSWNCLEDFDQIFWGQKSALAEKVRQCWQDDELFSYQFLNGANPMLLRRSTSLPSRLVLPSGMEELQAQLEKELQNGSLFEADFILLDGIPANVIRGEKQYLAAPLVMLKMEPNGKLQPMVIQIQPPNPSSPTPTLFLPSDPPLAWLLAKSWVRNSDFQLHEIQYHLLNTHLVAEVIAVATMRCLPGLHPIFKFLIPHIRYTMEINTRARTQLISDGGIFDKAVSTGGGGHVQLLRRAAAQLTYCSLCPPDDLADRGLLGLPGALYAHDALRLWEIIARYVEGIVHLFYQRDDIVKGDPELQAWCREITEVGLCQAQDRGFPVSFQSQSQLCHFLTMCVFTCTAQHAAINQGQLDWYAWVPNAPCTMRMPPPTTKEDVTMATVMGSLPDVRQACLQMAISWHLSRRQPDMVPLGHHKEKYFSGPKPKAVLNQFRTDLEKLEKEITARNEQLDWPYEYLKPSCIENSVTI
#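 Purified human 12hLO (150 nM final) in 25 mM Hepes, 0.01% Triton X-100, pH 7.0 was preincubated 15 min at room temperature with compound. Then 40 uM arachidonic acid was added, 30 min. Hydroperoxide was read by Fe-XO absorbance ratio 573/405 nm.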
# HT1080 IDH1KD tx: toxicity to HT-1080 IDH1 knockdown cells (counter line). hit rate 2% among 360,000. AID 686971. HT-1080 IDH1 knockdown viability, ATP luminescence, 48 h. Potency, µM (top dose mostly 46.1 µM), inactives show top-dose activity, negative = toxicity, most hits filed as cytotoxic;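 note: potency is the fitted concentration of half-maximal effect; 0% = DMSO wells and -100% = cell-free medium wells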
#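 Luminescent ATP read-out (CellTiter-Glo, 10 min at room temperature) after 48 h compound exposure at 37 °C gave viability of IDH1-knockdown HT-1080 cells. Activity was normalised to DMSO and cell-free wells, then fitted as concentration-response curves.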
# HT1080NT lethal: kills 2HG-producing HT-1080-NT fibrosarcoma cells; HT-1080-NT fibrosarcoma viability, CellTiter-Glo ATP luminescence, 48 h; Potency, µM (titrated, usually from 46.1 µM), without a hit: top-dose activity, negative = less viability, actives largely listed as cytotoxic; hit rate 1.6% among 360,000; AID 686970;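 note: NT is the 2HG producing partner of a matched IDH1 knockdown line; potency is the fitted concentration of half-maximal effect; 0% = DMSO-treated cells and -100% = media-only wells without cells; nearly all actives have a fitted effect of over 55% in size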
#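 Luminescent CellTiter-Glo readout after 48 hours of compound exposure at 37 degrees C defined viability of HT-1080-NT cells. Activity was normalized to DMSO wells and cell-free media wells; concentration-response curves were fitted and assigned curve classes.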
# IL-1B inflam inh: inflammasome signaling inhibition, IL-1 beta readout; THP-1 LPS/ATP IL-1B secretion, AlphaLISA, 16 h; active compounds read low; activity change, % at 57.5 µM; hit rate 4.7% among 360,000; AID 743279; in the data active = activity change below about -50%; inconclusive = mostly about -30% to -49%
#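 Secreted IL-1B measured by AlphaLISA bead assay after 16 h compound exposure of THP-1 cells; compounds (final up to 57.5 uM) added 1 h before LPS (250 ng/mL) and ATP (1.25 mM) stimulation; lower signal means less secretion.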
# TDP1 cell CPT: DT40-hTDP1 cell growth loss with CPT. chicken DT40 Tdp1-/-;hTDP1 cells + 20 nM CPT, ATP luminescence, 48 h. Potency, µM (top dose mostly 46.2 µM), without a hit: top-dose activity change, negative = growth inhibition, actives largely listed as inhibitors. hit rate 12% among 420,000; note: potency is the fitted concentration of half-maximal effect; nearly all actives have a fitted effect of over 55% in size
#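 Cell growth measured by CellTiter-Glo luminescence after a minimum 48 h, 37 C compound exposure with 20 nM CPT in Tdp1-knockout DT40 cells stably expressing hTDP1, seeded 400/well; qHTS titration format.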
# Starred values were filed as active, the others as inactive; ? = inconclusive; nt = not tested or not shown; [ ] = another dose, or the depositor's remark. Unless noted, calls come from the whole dose curve; as a rule, active = well fitted curve in the direction sought with a large enough effect; inconclusive = small, poorly fitted or top-dose-only effect, or another doubt; inactive = no such curve, though single readings can be large; an effect the other way counts as inactive or inconclusive. Unless noted, % is set by controls: 0 for no effect and ±100 for the full control effect.
SMILES,DT40 TDP1 no CPT,12-LOX inh,HT1080 IDH1KD tx,HT1080NT lethal,IL-1B inflam inh,TDP1 cell CPT
CCN(C(=O)c1cc(OC)c(OC)c(OC)c1)C1CCCCC1,23µM*,11%,-1%,2%,35,?
Cc1nn(C)c(C)c1S(=O)(=O)N(CC(=O)NCCCOC(C)C)c1ccc(C(C)C)cc1,?,15%,1%,6%,-6,-17%
COc1ccccc1CNC(=O)c1oc2ccc(S(=O)(=O)N3CCCCC3)cc2c1C,7.3µM*,1%,nt,nt,nt,6.5µM*
CCCCN(CCCNC(=O)c1ccc2nc(N3CCOCC3)sc2c1)Cc1ccccc1,16µM*,-2%,-25%,-12%,31,?
CS(=O)(=O)c1ccc(Nc2nc(C(N)CCc3ccccc3)cs2)cc1 (configuration not stated),21µM*,11%,?,?,-2,23µM*
CCc1ccccc1NC(=O)N1C[C@@H](F)C[C@H]1C(=O)N1CCc2ccccc2C1,nt,46%,nt,nt,nt,nt
COc1ccc(-c2noc(C(=O)NC(C)(C)C)c2[C@H](C)O)cc1,nt,41%[176 µM],nt,nt,nt,nt
CN(C)c1ccc(-c2cncnc2-n2ccnc2)cc1,-23%,40µM*,nt,nt,nt,?
Cc1ccc(Cc2cnc(N3C(=N)SC(C)C3=O)s2)cc1 (configuration not stated),?,11%,-18%,-20%,5,?
COc1cc(/C=C2/SC(=Nc3ccc(O)cc3)NC2=O)cc(OC)c1O,12µM*,-11%,-9%,-27%,29,16µM*
Cc1nc(SCC(=O)N(c2ccccc2)c2ccccc2)oc1C,nt,9%,nt,nt,nt,nt
CN(CC(=O)Nc1ccc(N2CCOCC2)cc1)C(=O)CC(c1ccccc1)c1ccccc1,-18%,9%,-4%,-8%,-5,-17%
C[C@@H](C(=O)NCc1ccco1)N1C(=O)N2CCc3c([nH]c4ccccc34)[C@@]2(C)C1=O,?,24%,-10%,0%,-5,?
COc1ccc(-c2nc(C#N)c(N3CCc4ccccc4C3)o2)cc1OC,13µM*,0%,-10%,?,-52*,29µM*
C=CCNC(=O)NC(=O)CN1CCN(c2oc(-c3ccco3)nc2C#N)CC1,nt,-2%,nt,nt,nt,nt
O=C(CSC1=NCCS1)c1ccc2c(c1)OCCO2,nt,51%,nt,nt,nt,nt
CC(C)(C)NC(=O)CCN(/N=C/c1ccccc1)C1=NS(=O)(=O)c2ccccc21,16µM*,0%,-3%,5%,34,?
Cc1ccc(N2C(=O)CS(=O)(=O)C23C(=O)N(Cc2ccccc2C)c2ccccc23)cc1Cl (configuration not stated),?,-29%,nt,nt,nt,?
Cc1nc(N2CCN(C)CC2)ncc1-c1cc(=O)[nH]c(N2CCc3ccccc3C2)n1,nt,13%,nt,nt,nt,nt
CCOC(=O)c1ccc(NS(=O)(=O)c2c(C)nc3sccn3c2=O)cc1,16µM*,9%,-2%,-12%,3,16µM*
COc1ccc(N(CC(=O)NCc2ccc(Cl)cc2)S(=O)(=O)c2c(C)nn(C)c2C)cc1,-27%,40µM*,4%,-1%,2,?
CCCC(C)NC(=O)c1ccc(CNC(=O)NC(C)C)cc1 (configuration not stated),nt,4%,nt,nt,nt,nt
O=C(Cn1nc(-c2cccs2)c2ccccc2c1=O)NCCc1ccc(F)cc1,nt,-19%,nt,nt,nt,nt
COc1cc2nc(N3CCN(C)CC3)nc(NC(C)C)c2cc1OC,18µM*,nt,-2%,-22%,nt,?
COC(=O)c1c(C)[nH]c(C(=O)CSc2cc(F)ccc2F)c1C,nt,42%,nt,nt,nt,nt
SMILES,DT40 TDP1 no CPT,12-LOX inh,HT1080 IDH1KD tx,HT1080NT lethal,IL-1B inflam inh,TDP1 cell CPT
Cc1cc(C)cc(-c2nnc(SCC(=O)N3CCC3)o2)c1,nt,-8%,nt,nt,nt,nt
Cc1oc(-c2cccs2)nc1C(=O)NC(C)CN1CCOCC1 (configuration not stated),nt,7%,nt,nt,nt,nt
O=C(C[C@H]1C/C=C\CC[C@H](Cc2ccc(F)cc2)C(=O)OC[C@H]2CCCN2C1=O)N[C@H](CO)Cc1ccccc1,21µM*,-3%,8%,2%,-3,23µM*
CCCCCOc1ccc(C(=O)NCC(=O)NCC(=O)OCC)cc1,21µM*,23%,?,?,31,18µM*
O=S(Cc1ccccc1)Cc1ccc(Cl)cc1Cl (configuration not stated),nt,44%,nt,nt,nt,nt
COc1ccc2c(c1)OCC(C(=O)NCCNc1cc(C)ccn1)C2 (configuration not stated),nt,-13%,nt,nt,nt,nt
COc1ccc2c(C)cc(N3CCCCCC3)nc2c1,?,?,-23%,-9%,-67*,?
O=C(COC(=O)c1nc(-c2ccccc2)n(-c2ccccc2)n1)Nc1cc(F)ccc1F,nt,-20%,nt,nt,nt,nt
Cc1cccc(C)c1Oc1ncccc1CNC1CCN(C(C)C)CC1,nt,11%,nt,nt,nt,nt
COc1cc(-c2ccno2)ccc1S(=O)(=O)N1CCN(c2cc(C)ccc2C)CC1,?,0%,nt,nt,nt,?
CCOC(=O)C1=C(C)OC(N)=C(C#N)C1c1cc(F)ccc1F (configuration not stated),?,-17%,?,?,-66*,?
NC(Cc1ccc(C(F)(F)F)cc1)c1csc(Nc2cnccn2)n1 (configuration not stated),5.8µM*,-15%,?,?,?,6.5µM*
Cc1cc(C)nc(SCC(=O)Nc2nc(-c3ccccc3)c(-c3ccccc3)o2)n1,23µM*,11%,2%,2%,-1,?
Cc1ccc(C2C3=C(CC(C)(C)CC3=O)Nc3c2c(=O)[nH]c(=O)n3C)cc1 (configuration not stated),nt,-54%,nt,nt,nt,nt
CN(C)c1ccc(C(C(=O)NCC2CCCO2)N(C(=O)c2snc(C(N)=O)c2N)c2ccc3c(c2)OCO3)cc1 (configuration not stated),?,1%,0%,4%,-66*,0%
COc1ccc(Cn2c(-n3nc(C)cc3C)nc3c2c(=O)n(CC(N)=O)c(=O)n3C)cc1,nt,12%,nt,nt,nt,nt
